FAS TE block – inhibitors of human fatty acid synthase thioesterase domain. 0.67% of 360,000 active. recombinant FAS-TE, OMFH fluorogenic substrate, fluorescence endpoint. P49327. AID 602261. inhibition, % at 15 µM;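 active = compounds whose normalised, plate-corrected inhibition of enzyme fluorescence in the single-dose primary screen is 50% or more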
Neddylation inh – cullin neddylation inhibition; P61081+Q13564; TR-FRET cullin neddylation, biochemical; calls only at 25 µM; 0.58% of 360,000 active; AID 651699; in the data active = inhibition above about 36%
Target sequence (P61081 whole entry, looked up): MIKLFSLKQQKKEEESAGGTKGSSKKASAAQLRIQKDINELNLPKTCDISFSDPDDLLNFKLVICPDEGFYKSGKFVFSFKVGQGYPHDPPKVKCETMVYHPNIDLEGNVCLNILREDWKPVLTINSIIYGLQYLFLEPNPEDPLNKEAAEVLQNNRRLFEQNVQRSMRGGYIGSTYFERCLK
Target sequence (Q13564 whole entry, looked up): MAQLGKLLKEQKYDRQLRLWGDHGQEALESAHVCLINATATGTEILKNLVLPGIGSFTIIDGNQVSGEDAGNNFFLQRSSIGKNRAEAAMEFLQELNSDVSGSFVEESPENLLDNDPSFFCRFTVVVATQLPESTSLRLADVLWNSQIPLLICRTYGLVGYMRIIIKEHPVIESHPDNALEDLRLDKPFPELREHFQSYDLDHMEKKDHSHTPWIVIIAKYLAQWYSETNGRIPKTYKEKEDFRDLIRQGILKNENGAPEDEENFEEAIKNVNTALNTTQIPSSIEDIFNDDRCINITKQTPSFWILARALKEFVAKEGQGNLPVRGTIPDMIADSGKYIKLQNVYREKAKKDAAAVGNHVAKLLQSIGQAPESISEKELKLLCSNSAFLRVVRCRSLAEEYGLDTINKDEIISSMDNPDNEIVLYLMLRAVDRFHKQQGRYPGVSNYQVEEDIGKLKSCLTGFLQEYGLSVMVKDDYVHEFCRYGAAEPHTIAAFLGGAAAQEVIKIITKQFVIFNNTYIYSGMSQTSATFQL
proKLK7 act – proKLK7 (human) activation, primary screen. activation, % at 7 µM. P49862. 0.9% of 370,000 active. purified proKLK7, EDANS-DABCYL substrate fluorescence; 100% is mature enzyme control, 0% vehicle;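 active = activation above the mean of all tested compounds plus 3 SD, computed per campaign excluding outliers beyond control limits, cut at about 13% in these data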
PfGluPho inh – PfG6PD (Plasmodium falciparum) enzyme inhibition | PfGluPho enzyme, NADPH resazurin-diaphorase fluorescence | inhibition, % at 20 µM | 0.78% of 350,000 active | AID 504690;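 active = inhibition reaching at least a set limit at 20 µM in the primary screen, cut at about 59% in these data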
PfG6PD confirm – PfG6PD inhibition, single-dose confirmed | shares compounds with PfGluPho inh | recombinant PfGluPho, NADPH-diaphorase-resazurin fluorescence | inhibition, % at 20 µM | 34% of 2,400 active | AID 504753;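 active = inhibition of at least 50% at 20 µM in any single replicate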
Diaph ctr 10uM – inhibits diaphorase or oxidizes, flagging false PfG6PD hits; shares compounds with PfGluPho inh; diaphorase-coupled resazurin reduction, fluorescence, NADPH 10 uM; inhibition, % at 20 µM; 39% of 820 active;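 active = average inhibition reaching 50% or more with the compound at 20 µM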;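 also: resorufin red fluorescence formed as diaphorase reduces resazurin using NADPH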
Diaphorase 30uM – diaphorase inhibition or oxidation at 30 uM NADPH; AID 504863; shares compounds with PfGluPho inh; Diaphorase/resazurin coupled assay, resorufin fluorescence; inhibition, % at 20 µM; 29% of 820 active;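 active = inhibition averaging 50% or more, tested at 20 µM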
Hits are given with their value; – = inactive; · = no result shown; ! = not active in a repeat. Shown are actives, neighbours in structure and some others; about 2.7% of the full set was active somewhere.

SMILES	FAS TE block	Neddylation inh	proKLK7 act	PfGluPho inh	PfG6PD confirm	others
O=[N+]([O-])c1ccc(SCCc2ccncc2)cc1	–	–	–	68!	–
CCn1cc(/C=N/NC(=O)c2ccc(C#N)cc2F)c2ccccc21	–	–	–	107	89	Diaph ctr 10uM=81;Diaphorase 30uM=64
CC(C)OP(=O)(c1ccc(N(C)C)cc1)C(O)c1ccc(N(C)C)cc1 (stereo not given)	–	–	–	68	–
COc1ccc(N2CSC3=C(C#N)C(c4cc(OC)c(OC)cc4OC)CC(=O)N3C2)c(OC)c1 (stereo not given)	–	–	–	102	74	Diaph ctr 10uM=–;Diaphorase 30uM=–
O=[N+]([O-])c1ccc2c(c1)-c1ccccc1C2O (stereo not given)	–	–	–	114	97	Diaph ctr 10uM=–;Diaphorase 30uM=–
Cc1ccccc1-c1cccc2c3c([nH]c12)[C@@H]1C[C@H]2[C@@H](CN1CC3)[C@H](C)ON2C	·	·	–	·	·
Cc1cc2ncn(-c3ncccc3[N+](=O)[O-])c2cc1C	–	–	–	76	–
Cc1cc(C)c2c(=O)n(CC(=O)Nc3cccc(F)c3)sc2n1	–	–	–	110	94	Diaph ctr 10uM=–;Diaphorase 30uM=–
O=c1c2ccccc2c(-c2cccc(C(F)(F)F)c2)nn1-c1ccccc1	–	–	–	–	·
O=C1S/C(=C\c2ccc(N3CCOCC3)o2)C(=O)N1Cc1c(F)cccc1Cl	–	–	–	75	–
COC(=O)c1cc(-c2cccs2)c(=O)n2c1CCC2	·	·	–	·	·
O=C(Nc1sc2c(c1C(=O)O)CCC2)c1ccc(F)cc1	–	–	–	91	54	Diaph ctr 10uM=–;Diaphorase 30uM=–
C[C@@H]1ON(C)[C@H]2C[C@H]3c4[nH]c5ccc(-c6ccc7c(c6)OCO7)cc5c4CCN3C(=O)[C@@H]12	–	·	–	76	–
O=C(Nc1sc2c(c1C(=O)O)CCCC2)c1ccc(Cl)cc1	–	–	–	124	77	Diaph ctr 10uM=73;Diaphorase 30uM=72
CSc1ccc(CN2C(=O)C(C)Oc3c(C(C)=O)cccc32)cc1 (stereo not given)	–	–	–	·	·
O=C(O)c1ccccc1-c1cn2cc(Cl)ccc2n1	–	–	–	–	·
COc1cc(C(=O)N2CCC(N3CCN(C)CC3)CC2)ccc1Nc1ncc2c(n1)N(C)c1ccccc1C(=O)N2C	·	·	–	·	·
COCCCNC(=O)c1ccc2c(c1)NC(=O)C(C)(C)O2	·	·	–	·	·
COc1ccc(/C=N/NC(=O)c2nc(-c3ccccc3)n(-c3ccccc3)n2)cc1	–	–	–	–	·
Cc1nc2ccc(C(=O)N3c4ccccc4N=C(c4ccc(C(F)(F)F)cc4)C3C(=O)NC(C)(C)C)cc2[nH]1 (stereo not given)	·	·	–	·	·
CC(C)CNC(=O)C1CSCCS(=O)(=O)N1Cc1ccc(F)cc1 (stereo not given)	·	·	–	·	·
COc1c(O)c(O)c2oc(-c3ccccc3)cc(=O)c2c1OC	–	–	–	98	79	Diaph ctr 10uM=67;Diaphorase 30uM=–
O=C(C1CCN(c2ncnc3c2sc2cccc(F)c23)CC1)N1CCN(Cc2ccc(F)cc2)CC1	·	·	–	·	·
CCOC(=O)C1CCCN(C(=O)c2ccc(F)c(Cl)c2)CC1 (stereo not given)	–	–	–	·	·
CCOc1ccc(NC(=O)Cn2sc3nc(C)cc(C)c3c2=O)cc1	–	–	·	104	90	Diaph ctr 10uM=–;Diaphorase 30uM=–
SMILES	FAS TE block	Neddylation inh	proKLK7 act	PfGluPho inh	PfG6PD confirm	others
O=C(O)c1cccc(S(=O)(=O)NCC(=O)N2CCN(c3ccccn3)CC2)c1	·	·	–	·	·
O=C(O)c1cc(O)c2c(c1)[C@H]([C@H]1c3cc(C(=O)O)cc(O)c3C(=O)c3c(O[C@@H]4O[C@H](CO)[C@@H](O)[C@H](O)[C@H]4O)cccc31)c1cccc(OC3O[C@H](CO)[C@@H](O)[C@H](O)[C@H]3O)c1C2=O (stereo not given in full)	–	–	–	71	–
CC(C)n1c(/C=C/c2ccccc2)nc2ccccc21	–	·	–	–	·
CC1CN(C(=O)COC(=O)CSc2ccc([N+](=O)[O-])cc2)CC(C)O1 (stereo not given)	–	–	–	60.4	–
COc1ccccc1NS(=O)(=O)c1cc(NC(=O)c2cccs2)ccc1N1CCCC1	–	–	–	79	–
O=C(O)c1cccc(-n2c(/C=C/c3ccccc3)nc3ccccc3c2=O)c1	–	–	–	–	·
CCOC(=O)c1sc(N)c(C(=O)Nc2ccccc2OC)c1C	–	–	–	66	–
N=C(N)c1ccc(N=Nc2c(O)ccc3c2[nH]c2ccccc23)cc1	–	–	–	78	–
Cc1cccc(C2(c3cccc(C)c3)CC2C(=O)Nc2ccc([N+](=O)[O-])cc2O)c1 (stereo not given)	–	–	–	113	60	Diaph ctr 10uM=55;Diaphorase 30uM=–
O=C(Nc1nc(=S)ss1)c1c(F)cccc1F	–	–	–	62	–
CC(=O)c1cccc(-c2ccnc3c2CC(C(=O)Nc2ccc(Cl)c(C(F)(F)F)c2)O3)c1 (stereo not given)	–	–	–	·	·
Cc1ccc(NC(=O)Cc2cccc(OC(F)(F)F)c2)c(S(=O)(=O)N2CCOCC2)c1	·	·	–	·	·
Cc1cc(C)nc(SSc2nc(C)cc(C)n2)n1	–	–	–	64.8	64.4	Diaph ctr 10uM=–;Diaphorase 30uM=–
CCc1cc(N2CCOCC2)cc2c1[nH]c1ccccc12	–	·	–	67	–
COc1ccc(OC)c(-c2nc(C(=O)NC3CCN(Cc4ccccc4)CC3)cc3c2[nH]c2ccccc23)c1	–	–	–	–	·
N#C/C(C(=O)Nc1ccc(Cl)cc1)=C(/S)Nc1ccccc1	–	–	–	95	83	Diaph ctr 10uM=–;Diaphorase 30uM=–
COc1ccccc1-c1c(C(F)(F)F)oc2c(CN(C)C)c(O)ccc2c1=O	–	–	–	–	·
Cc1ccc(Nc2cc(C)c3c(O)cccc3n2)cc1C	–	–	–	125	–
COC(=O)c1cc(-c2ccc(C(C)(C)C)cc2)c(=O)n2c1CCC2	·	·	–	·	·
[O-][n+]1cccc2c(Br)cc(Br)c(O)c21	–	–	–	–	·
Oc1ccc(N=Nc2c(O)ccc3ccccc23)cc1	–	–	–	–	·
CCCCOc1cc(NCc2ccccc2)c2ncn(C(C)C)c2c1	–	–	–	73	–
CCOC(=O)c1oc2cc(OCC(N)=O)ccc2c(=O)c1-c1ccc(OC)c(OC)c1	–	–	–	–	·
COC(=O)Cc1c(C)c2c(OCc3nn[nH]n3)cc(C)cc2oc1=O	–	·	–	–	·
O=C(OCc1ccccc1)N1CCC2CC1c1ccc(N3CCN(Cc4ccccc4)CC3)cc12 (stereo not given)	·	·	–	·	·
SMILES	FAS TE block	Neddylation inh	proKLK7 act	PfGluPho inh	PfG6PD confirm	others
CC1(C)Cc2c(sc(NC(=O)c3ccccc3)c2C(=O)O)CO1	–	–	–	88	–
COc1ccc(C(=O)N(C)[C@H]2C[C@H]3c4[nH]c5cccc(-c6ccccc6)c5c4CCN3C[C@H]2[C@H](C)O)cc1	·	·	–	·	·
O=C1c2cc(CO)cc(O)c2C(=O)c2c(O[C@@H]3OC(CO)[C@@H](O)[C@@H](O)[C@@H]3O)cccc21 (stereo not given in full)	–	–	–	–	·
O=C(c1ccccc1C(F)(F)F)N1CCC(Oc2cccnc2)CC1	·	·	–	·	·
Clc1ccc2nc(-c3ccc(Br)s3)cn2c1	–	–	–	80	51	Diaph ctr 10uM=–;Diaphorase 30uM=–
CN(C)c1ccc(C(=O)NC2CCCCN(Cc3ccc(Cl)cc3)C2=O)cc1 (stereo not given)	·	·	–	·	·
CCN1CCN(C(=S)c2ccc(Cl)c(Cl)c2)CC1	–	–	–	59	55	Diaph ctr 10uM=–;Diaphorase 30uM=–
CSc1nnc(NC(=O)c2ccc3c(c2)OCO3)s1	–	–	–	96	74	Diaph ctr 10uM=–;Diaphorase 30uM=–
Clc1ccc(-c2nc(CSc3ccccn3)cs2)cc1	–	–	–	–	·
CC(=O)c1cc(-c2ccc(-c3ccccc3)c(F)c2)c(=O)n2c1CCC2	·	·	–	·	·
CCCC/C=C1/[C@H](c2ccc(Cl)cc2)N(Cc2ccc3c(c2)OCO3)C2=N[C@H](c3ccccc3)CC(=O)N21	·	·	–	·	·
COc1ccc(COc2cc(-c3cccc(OC)c3)nc3ccc(NC(=O)c4ccc(N(C)C)cc4)cc23)cc1	–	–	·	–	·

Compound activity: PubChem BioAssay, several laboratories
